For orientation: inhibition means the change of the read-out against control, counted positive when it falls.

Unmarked numbers belong to inactive results. For some of these results: Results with a measured potency or affinity are listed apart. Active and inactive are the calls of the source. Unless noted, the rule behind the calls is not given here.

Assay [1] can be described thus: antimalarial activity against Dd2 strain (AID 2302;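 active = growth inhibition above 50% at the single 2 µM test dose, taken to imply half-maximal potency below 2 µM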;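 note: 0% = DMSO untreated growth and 100% = chloroquine plus artemisinin killed control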). To be noted: P. falciparum Dd2 in RBCs, LDH growth readout, 72 h; at 2 µM; stronger effect = higher value.
Assay [2] can be described thus: human hepatoma cell viability loss – ATP luminescence, cytotoxicity control for P. falciparum antimalarial project, primary screen (AID 2303;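 active = inhibition above 50%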;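 note: 0% = DMSO wells and 100% = digitonin-killed cells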). To be noted: HepG2 viability, 24-48 h, at 10 µM, stronger effect = higher value.
Assay [3] concerns the target L-lactate dehydrogenase (Plasmodium falciparum (isolate CDC / Honduras)) (UniProt Q27743). The assay can be described thus: PfLDH activity inhibition – cell lysate, 3D7 strain, counter-screen for P. falciparum growth inhibition project (AID 2304).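 Note: 0% = vehicle and 100% = reference inhibitor.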 To be noted: P. falciparum 3D7 crude extract, LDH APAD/NBT absorbance; at 2 µM; stronger effect = higher value. For orientation: The purpose of a counterscreen is to sort out artefacts and off-target activity.

Assay [4] in a line: inhibition of 3D7 malaria parasite growth – strain 3D7 (AID 2306).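 Note: 0% = DMSO wells and 100% = chloroquine plus artemisinin control wells.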 To be noted: P. falciparum 3D7 erythrocytic growth, LDH absorbance, 72 h; at 2 µM; stronger effect = higher value.
Assay [5] addresses Calcium-dependent protein kinase 1 (Plasmodium falciparum (isolate 3D7)) (UniProt P62344). Nature of the assay: PfCDPK1 kinase inhibitors, biochemical, TCAMS library (AID 1159585; cut-off not given, nearly all actives have IC50 up to about 0.98 µM;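 note: inhibitors leave more ATP so luminescence rises with inhibition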). To be noted: recombinant PfCDPK1, Kinase-Glo ATP depletion luminescence. (In general: Kinase-Glo measures the ATP left after a reaction by luminescence.)
Assay [6] addresses Plasmodium falciparum protein kinase 6 (PK6, PF3D7_1337100) (UniProt Q8IDW1). The assay can be described thus: PfPK6 kinase inhibitors, biochemical, TCAMS library (AID 1159586). As to conditions: recombinant PfPK6, Kinase-Glo ATP depletion luminescence.
The target of assay [7] is Protein kinase 7 (PK7), Plasmodium falciparum 3D7 (PF3D7_0213400) (UniProt Q7YTF7). Nature of the assay: inhibition of Plasmodium PK7 catalytic activity – biochemical, TCAMS antimalarial set, Kinase-Glo luminescence (AID 1159587). To be noted: recombinant PfPK7, Kinase-Glo ATP depletion luminescence.
Protein kinase 7 (PK7), Plasmodium falciparum 3D7 (PF3D7_0213400), sequence (Q7YTF7 1-343): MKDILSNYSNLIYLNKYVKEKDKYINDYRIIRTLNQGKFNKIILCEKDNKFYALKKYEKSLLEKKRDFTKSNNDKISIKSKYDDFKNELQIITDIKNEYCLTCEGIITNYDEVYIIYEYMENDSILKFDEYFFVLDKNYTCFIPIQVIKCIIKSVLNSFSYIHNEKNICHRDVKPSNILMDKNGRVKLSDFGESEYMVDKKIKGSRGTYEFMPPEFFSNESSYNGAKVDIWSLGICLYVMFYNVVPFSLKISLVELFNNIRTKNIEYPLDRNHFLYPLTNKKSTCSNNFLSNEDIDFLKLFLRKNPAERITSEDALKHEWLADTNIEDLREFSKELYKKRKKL
Assay [8] deals with Calcium-dependent protein kinase 4 (Plasmodium falciparum (isolate 3D7)) (UniProt Q8IBS5). Nature of the assay: PfCDPK4 kinase inhibitors, biochemical, TCAMS library (AID 1159588; cut-off not given, nearly all actives have IC50 up to about 0.91 µM). To be noted: recombinant PfCDPK4, Kinase-Glo ATP depletion luminescence.
Calcium-dependent protein kinase 4 (Plasmodium falciparum (isolate 3D7)), sequence (Q8IBS5 whole entry, looked up): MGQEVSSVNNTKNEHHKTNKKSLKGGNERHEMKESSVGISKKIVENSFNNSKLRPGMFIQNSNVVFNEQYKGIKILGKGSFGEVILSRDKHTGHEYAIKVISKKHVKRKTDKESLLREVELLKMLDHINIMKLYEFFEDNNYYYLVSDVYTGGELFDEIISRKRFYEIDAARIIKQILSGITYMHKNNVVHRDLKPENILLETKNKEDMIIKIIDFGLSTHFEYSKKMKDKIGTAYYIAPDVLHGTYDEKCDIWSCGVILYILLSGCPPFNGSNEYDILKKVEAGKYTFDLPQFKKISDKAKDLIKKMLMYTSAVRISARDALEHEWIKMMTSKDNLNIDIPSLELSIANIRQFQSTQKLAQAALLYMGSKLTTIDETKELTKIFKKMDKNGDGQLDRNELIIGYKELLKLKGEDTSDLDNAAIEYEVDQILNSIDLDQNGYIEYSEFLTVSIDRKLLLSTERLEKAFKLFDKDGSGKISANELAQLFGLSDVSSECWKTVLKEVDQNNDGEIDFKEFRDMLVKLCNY

L-lactate dehydrogenase (Plasmodium falciparum (isolate CDC / Honduras)), sequence (Q27743 whole entry, looked up): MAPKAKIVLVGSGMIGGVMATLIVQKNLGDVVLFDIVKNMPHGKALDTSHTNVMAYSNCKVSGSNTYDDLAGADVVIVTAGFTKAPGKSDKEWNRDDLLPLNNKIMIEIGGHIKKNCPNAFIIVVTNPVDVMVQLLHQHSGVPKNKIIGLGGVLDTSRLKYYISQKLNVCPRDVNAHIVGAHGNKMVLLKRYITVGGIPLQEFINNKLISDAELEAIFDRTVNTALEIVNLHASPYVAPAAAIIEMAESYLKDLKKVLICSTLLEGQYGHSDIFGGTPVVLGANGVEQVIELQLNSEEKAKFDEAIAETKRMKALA
Plasmodium falciparum protein kinase 6 (PK6, PF3D7_1337100), sequence (Q8IDW1 1-305): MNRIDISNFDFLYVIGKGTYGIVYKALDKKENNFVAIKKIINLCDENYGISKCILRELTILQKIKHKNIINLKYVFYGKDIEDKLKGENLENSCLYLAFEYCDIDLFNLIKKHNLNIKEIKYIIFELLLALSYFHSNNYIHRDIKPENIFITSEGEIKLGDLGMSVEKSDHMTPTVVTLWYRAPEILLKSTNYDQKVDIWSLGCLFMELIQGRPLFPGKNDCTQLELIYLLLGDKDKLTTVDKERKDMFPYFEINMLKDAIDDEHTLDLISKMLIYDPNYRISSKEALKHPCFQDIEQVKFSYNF
Calcium-dependent protein kinase 1 (Plasmodium falciparum (isolate 3D7)), sequence (P62344 whole entry, looked up): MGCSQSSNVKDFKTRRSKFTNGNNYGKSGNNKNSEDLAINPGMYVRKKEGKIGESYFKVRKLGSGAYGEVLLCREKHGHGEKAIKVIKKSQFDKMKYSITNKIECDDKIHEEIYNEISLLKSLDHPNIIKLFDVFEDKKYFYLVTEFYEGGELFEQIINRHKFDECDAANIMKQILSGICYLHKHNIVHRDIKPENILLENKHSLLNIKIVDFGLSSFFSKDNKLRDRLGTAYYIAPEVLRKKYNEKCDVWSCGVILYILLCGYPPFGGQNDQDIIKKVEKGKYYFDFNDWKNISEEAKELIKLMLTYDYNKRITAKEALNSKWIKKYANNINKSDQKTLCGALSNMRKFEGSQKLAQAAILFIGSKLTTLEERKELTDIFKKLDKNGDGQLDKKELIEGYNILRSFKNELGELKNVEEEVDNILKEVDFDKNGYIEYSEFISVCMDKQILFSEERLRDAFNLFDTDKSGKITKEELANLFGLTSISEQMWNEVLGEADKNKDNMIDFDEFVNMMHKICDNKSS

`O=C(NCCCCN1CCN(c2cccc3ccccc23)CC1)c1ccc(NC(=O)c2ccc(Cl)cc2)cc1`: the growth inhibition in assay [1] was 64% (active); in assay [4], 101% (active). The values for the inhibition in assay [2] and in assay [3] were 38% and 6%, respectively. Further, the outcome in assay [5], in assay [6], in assay [7] and in assay [8] was inactive.
In the case of `CCCCCCN1CCCN(Cc2ccc(C(=O)Nc3ccc(C(C)C)cc3)cc2)CC1`, the growth inhibition in assay [1] was 50% (active); in assay [4] it was 93% (active). Further, the inhibition in assay [2] was 40%; in assay [3] it was -4%. Also, the result in assay [5], in assay [6], in assay [7] and in assay [8] was inactive.
Regarding `COc1cc2nc(N3CCC(CNC(=O)c4ccc(-c5ccc(C(F)(F)F)cc5)cc4)CC3)nc(N)c2cc1OC`, the growth inhibition in assay [1] and in assay [4] was 100% (active) throughout. In addition, the inhibition is 94% (active) in assay [2] and 3% in assay [3]. Further, the outcome in assay [5], in assay [6], in assay [7] and in assay [8] was inactive.
As to `Nc1ccc2[nH]cc(C3CCN(CC4CCC(NC(=O)/C=C/c5ccc(Cl)c(Cl)c5)CC4)CC3)c2n1` (stereo not given), the results for the growth inhibition in assay [1] and in assay [4] were 93% (active) and 100% (active), respectively. In addition, the inhibition in assay [2] was 18%; in assay [3], 1%. In addition, the result in assay [5], in assay [6], in assay [7] and in assay [8] was inactive.
Consider `O=C(Nc1cccc(C(F)(F)F)c1)Nc1nc2ccc([N+](=O)[O-])cc2s1`, for which the values for the growth inhibition in assay [1] and in assay [4] were 76% (active) and 102% (active), respectively. The inhibition in assay [2] is 81% (active); in assay [3] it was 0%. For the same molecule, the result in assay [5], in assay [6], in assay [7] and in assay [8] was inactive.
Turning to `Oc1ccc(Nc2nc(NCc3ccccc3)c3ccccc3n2)cc1`, the figures for the growth inhibition in assay [1] and in assay [4] were 100% (active) and 101% (active), respectively. Also, the figures for the inhibition in assay [2] and in assay [3] were 33% and 3%, respectively. In addition, the outcome in assay [5], in assay [6], in assay [7] and in assay [8] was inactive.
As to `Cc1cc([N+](=O)[O-])ccc1NC(=O)Nc1cccc(C(F)(F)F)c1`, the growth inhibition in assay [1] was 100% (active); in assay [4] it was 102% (active). In addition, the inhibition was 15% in assay [2] and -1% in assay [3]. Also, the outcome in assay [5], in assay [6], in assay [7] and in assay [8] was inactive.
As for `O=C(Nc1ccc(Cl)cc1)c1ccc(CN2CCCN(Cc3cccc(F)c3)CC2)cc1`, the figures for the growth inhibition in assay [1] and in assay [4] were 8% and 91% (active), respectively. For the same molecule, the inhibition in assay [2] is 59% (active); in assay [3] it was 6%. The result in assay [5], in assay [6], in assay [7] and in assay [8] was inactive.
For the molecule `O=C(NCC1CCN(Cc2ccsc2)C1)c1cc(-c2cccc(C(F)(F)F)c2)cs1` (stereo not given), the growth inhibition was 15% in assay [1] and 98% (active) in assay [4]. In addition, the inhibition is 37% in assay [2] and -2% in assay [3]. In addition, the outcome in assay [5], in assay [6], in assay [7] and in assay [8] was inactive.
As to `NC(N)=NCCN(Cc1ccccc1)c1ccc(Cl)cc1`, the growth inhibition is 99% (active) in assay [1] and 100% (active) in assay [4]. For the same molecule, the results for the inhibition in assay [2] and in assay [3] were -7% and -3%, respectively. Also, the outcome in assay [5], in assay [6], in assay [7] and in assay [8] was inactive.
As for `CCC(CC)n1c(C)cc2c3c(N)nc(N)nc3ccc21`, the growth inhibition in assay [1] and in assay [4] was 95% (active) in each case. The inhibition was 61% (active) in assay [2] and 1% in assay [3]. Moreover, the result in assay [5], in assay [6], in assay [7] and in assay [8] was inactive.
Turning to `COc1ccc2nc(NC3=NC(c4ccccn4)(c4ccccn4)C(=O)N3C)[nH]c2c1`, the growth inhibition in assay [1] is 98% (active); in assay [4] it was 99% (active). Also, the inhibition in assay [2] was 65% (active); in assay [3], 1%. For the same molecule, the outcome in assay [5], in assay [6], in assay [7] and in assay [8] was inactive.
`CCOc1cc(C(=O)NC2CCN(Cc3ccccc3)C2)ccc1-c1nc2ccc(Cl)cc2[nH]1` (stereo not given): the growth inhibition in assay [1] was 60% (active); in assay [4], 98% (active). In addition, the inhibition is 7% in assay [2] and 6% in assay [3]. The outcome in assay [5], in assay [6], in assay [7] and in assay [8] was inactive.
Take `Fc1cc(Cl)ccc1Nc1ccnc2cc(-c3ccc(CN4CCNCC4)o3)ccc12`: the figures for the growth inhibition in assay [1] and in assay [4] were 99% (active) and 100% (active), respectively. Further, the inhibition was 16% in assay [2] and 1% in assay [3]. In addition, the result in assay [5], in assay [6], in assay [7] and in assay [8] was inactive.
On to `C[C@@H]1CN(c2ncc(-c3ccc(CNC4Cc5ccccc5C4)cc3)cn2)C[C@H](C)N1`, for which the figures for the growth inhibition in assay [1] and in assay [4] were 78% (active) and 85% (active), respectively. Besides, the inhibition was 27% in assay [2] and -10% in assay [3]. Also, the outcome in assay [5], in assay [6], in assay [7] and in assay [8] was inactive.
Turning to `COc1cc2nc(NCc3ccccc3)nc(NCc3ccccc3)c2cc1OC`, the growth inhibition in assay [1] and in assay [4] was 102% (active) each time. Besides, the values for the inhibition in assay [2] and in assay [3] were 66% (active) and -3%, respectively. In addition, the result in assay [5], in assay [6], in assay [7] and in assay [8] was inactive.
Regarding `COC(=O)c1cccc(CNCc2ccc(-c3ccc(-c4nc5ccc(C(F)(F)F)cc5[nH]4)s3)cc2)c1`, the results for the growth inhibition in assay [1] and in assay [4] were 96% (active) and 101% (active), respectively. Further, the inhibition was 34% in assay [2] and -2% in assay [3]. The outcome in assay [5], in assay [6], in assay [7] and in assay [8] was inactive.
`COc1c(C2CCN(CCCCNC(=O)c3ccc(-c4ccc(C(=O)C(F)(F)F)cc4)cc3)CC2)ccc2c1CCCC2`: the growth inhibition in assay [1] is 33%; in assay [4], 81% (active). Moreover, the inhibition was 99% (active) in assay [2] and -4% in assay [3]. The outcome in assay [5], in assay [6], in assay [7] and in assay [8] was inactive.
In the case of `O=C(Cc1cccs1)NC(CCCN1CCC(Oc2cccc(Cl)c2)CC1)c1ccc(Cl)c(Cl)c1` (stereo not given), the growth inhibition was 70% (active) in assay [1] and 86% (active) in assay [4]. Besides, the inhibition in assay [2] is 39%; in assay [3] it was 3%. For the same molecule, the outcome in assay [5], in assay [6], in assay [7] and in assay [8] was inactive.
On to `COc1ccc(NC(=O)[C@H](Cc2ccccc2)Nc2cc(C)nc(NCC3CCCCC3)n2)cc1`, for which the results for the growth inhibition in assay [1] and in assay [4] were 83% (active) and 100% (active), respectively. The inhibition was 9% in assay [2] and 1% in assay [3]. Further, the outcome in assay [5], in assay [6], in assay [7] and in assay [8] was inactive.
